# In the supplement of paper PMC7595190:
# Unmarked numbers belong to inactive results.
# How the values were obtained:
# Test in all cases: CellTox Green cytotoxicity fluorescence relative to DMSO vehicle (fold of vehicle RFU); higher = more cell death (loss of membrane integrity), active = 2 or more
# [1] = test system: CMK
# In short: (§1)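 Values are cytotoxicity, read as fluorescence from loss of membrane integrity and expressed as fold of the DMSO vehicle. MV4-11, CMK and Kasumi-1 cells at 4.0 × 10^4 per well received CellTox Green reagent at seeding and single Selleckchem apoptosis library compounds at final 0.01, 0.1 and 1 µM (vehicle 0.1% DMSO). Plates were incubated at 37 °C, 5% CO2 and read at 24, 48 and 72 h.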
# [2] = test system: Kasumi-1
# In short: as §1
# [3] = test system: MV4-11
# In short: as §1
Structure (SMILES),"CellTox Green cytotoxicity fluorescence ([1]; 0.01 µM, 24 h)","CellTox Green cytotoxicity fluorescence ([1]; 0.01 µM, 48 h)","CellTox Green cytotoxicity fluorescence ([1]; 0.01 µM, 72 h)","CellTox Green cytotoxicity fluorescence ([1]; 0.1 µM, 24 h)","CellTox Green cytotoxicity fluorescence ([1]; 0.1 µM, 48 h)","CellTox Green cytotoxicity fluorescence ([1]; 0.1 µM, 72 h)","CellTox Green cytotoxicity fluorescence ([1]; 1 µM, 24 h)","CellTox Green cytotoxicity fluorescence ([1]; 1 µM, 48 h)","CellTox Green cytotoxicity fluorescence ([1]; 1 µM, 72 h)","CellTox Green cytotoxicity fluorescence ([2]; 0.01 µM, 24 h)","CellTox Green cytotoxicity fluorescence ([2]; 0.01 µM, 48 h)","CellTox Green cytotoxicity fluorescence ([2]; 0.01 µM, 72 h)","CellTox Green cytotoxicity fluorescence ([2]; 0.1 µM, 24 h)","CellTox Green cytotoxicity fluorescence ([2]; 0.1 µM, 48 h)","CellTox Green cytotoxicity fluorescence ([2]; 0.1 µM, 72 h)","CellTox Green cytotoxicity fluorescence ([2]; 1 µM, 24 h)","CellTox Green cytotoxicity fluorescence ([2]; 1 µM, 48 h)","CellTox Green cytotoxicity fluorescence ([2]; 1 µM, 72 h)","CellTox Green cytotoxicity fluorescence ([3]; 0.01 µM, 24 h)","CellTox Green cytotoxicity fluorescence ([3]; 0.01 µM, 48 h)","CellTox Green cytotoxicity fluorescence ([3]; 0.01 µM, 72 h)","CellTox Green cytotoxicity fluorescence ([3]; 0.1 µM, 24 h)","CellTox Green cytotoxicity fluorescence ([3]; 0.1 µM, 48 h)","CellTox Green cytotoxicity fluorescence ([3]; 0.1 µM, 72 h)","CellTox Green cytotoxicity fluorescence ([3]; 1 µM, 24 h)","CellTox Green cytotoxicity fluorescence ([3]; 1 µM, 48 h)","CellTox Green cytotoxicity fluorescence ([3]; 1 µM, 72 h)"
Fc1ccc(CNc2ncnc3ccc(F)cc23)cc1 [Spautin-1],0.96,1.08,1.16,0.971,0.943,0.916,0.983,0.967,0.917,1.03,1.04,0.987,1,1,0.997,1.04,1.01,1.01,0.982,0.965,0.962,0.962,0.942,0.936,1.03,1.02,1.02
c1ccc2c(CCNc3ccc(Nc4ccncc4)cc3)c[nH]c2c1 [Serdemetan],0.966,0.966,0.987,0.95,0.971,1.05,0.925,1.67,2.28 (active),0.983,0.933,0.904,0.969,0.964,0.955,1.01,1.45,1.77,0.97,0.948,0.953,0.929,0.918,0.946,1.21,3.08 (active),3.17 (active)
CC(=O)O/N=C1/C(c2c(O)[nH]c3cc(Br)ccc23)=Nc2ccccc21 [BIO-acetoxime],1.02,0.999,0.97,0.981,0.97,0.981,0.973,0.945,1.12,1.05,1.05,1.04,1.02,1.04,1.04,0.974,1.07,1.11,1.7,1.57,1.56,1.03,1.11,1.17,1.02,1.2,1.36
C=CC(=O)N1CCN(C(=O)CNc2cc(I)c(Cl)cc2O)CC1 [K-Ras(G12C) inhibitor 12],1.01,0.986,0.963,0.999,0.997,0.992,0.992,1,1.02,0.989,1.01,1,1.01,0.982,0.979,0.995,0.964,0.958,0.959,0.976,0.971,0.991,0.991,1.01,0.993,0.996,1.03
CCS(=O)(=O)N1CCN(c2ccc(Nc3ncc(C(N)=O)c(NC4CC4)n3)cc2)CC1 [Cerdulatinib],0.961,0.986,0.983,0.961,1.07,0.888,1.13,1.64,1.34,0.959,0.983,1.01,0.98,1.06,1.07,0.928,1.08,1.15,0.937,0.94,0.941,0.942,0.965,0.965,0.949,1.07,1.11
CCOc1cc(C(C)(C)C)ccc1C1=N[C@@](C)(c2ccc(Cl)cc2)[C@@](C)(c2ccc(Cl)cc2)N1C(=O)N1CCN(CCCS(C)(=O)=O)CC1,0.987,0.993,1.01,0.995,0.996,1,1.02,1.05,1.02,0.977,0.992,1.01,0.987,0.969,0.96,1.03,1.03,1.03,0.993,1.01,1.01,1.03,1.07,1.13,1.07,1.63,2.02 (active)
CCO[C@@H]1OC(=O)C[C@@H]1NC(=O)[C@@H]1CCCN1C(=O)[C@@H](NC(=O)c1ccc(N)c(Cl)c1)C(C)(C)C,0.989,0.988,1,0.971,0.981,0.995,0.96,0.975,1.03,0.954,0.953,0.948,0.98,0.961,0.948,0.997,1.02,1.03,0.972,0.981,0.987,0.995,0.989,0.996,1,1,1.01
CC[C@@]1(O)C(=O)OCc2c1cc1n(c2=O)Cc2cc3cc(O)ccc3nc2-1 [(S)-10-Hydroxycamptothecin],0.964,1.06,1.19,1.56,2.2 (active),2.02 (active),0.988,1.01,0.878,0.962,0.972,0.997,0.972,1.07,1.27,0.98,1.23,1.59,1.01,1.35,1.89,1.09,1.65,1.93,1.27,2.3 (active),2.45 (active)
C=CC(=O)N1CC(=Cc2ccc([N+](=O)[O-])cc2)C(=O)C(=Cc2ccc([N+](=O)[O-])cc2)C1,0.921,0.908,0.929,1.13,1.16,1.07,2.14 (active),3.36 (active),2.48 (active),1.01,0.937,0.951,1.01,1.05,1.04,1.25,1.78,1.95,0.967,0.965,0.983,1.11,1.66,1.78,1.68,2.12 (active),1.92
COc1nc(OCc2cccc(-c3ccccc3)c2C)ccc1CNCCNC(C)=O [PD-1/PD-L1 inhibitor 2],1.01,0.96,0.968,0.99,0.951,0.928,0.99,0.983,0.956,1,0.98,0.994,0.997,1.02,1.01,0.978,1,0.999,1.02,0.96,1,0.984,0.959,0.944,0.985,1,1.01
CCC(CC)n1ccc2c(C(=O)NCc3c(C)cc(C)[nH]c3=O)cc(C#N)cc21,0.768,0.767,0.8,,,,,,,,,,0.942,0.956,0.925,1.01,0.971,0.978,0.856,0.857,0.869,,,,,,
